# Assay results as given in PubChem BioAssay AID623868 (Vanderbilt High Throughput Screening Facility, 2012).
# The campaign covered roughly 2,100 compounds. About 760 (36%) were called active. Only a sample is shown. Values without a mark were called inactive.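 The calls were made as follows: active = thallium-flux fluorescence traces judged by eye to show enhanced or reduced glutamate response, manual score 1 or -1, so both directions (some results past the limit were not filed as active); inactive = the rest, including fluorescent or raised-baseline compounds.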
# Test: non-GIRK thallium flux modulation in mGlu8 cells, confirmation, counter-screen for GIRK activator project, cell-based, HEK-293 rmGlu8, no GIRK (AID 623868);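 also: extra codes mark interference with 3 for fluorescent and 4 for baseline rise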
# Settings: thallium flux fluorescence, at 10 µM, actives lie on both sides, codes: 1 enhancer, -1 blocker, 0 none, thallium stimulus containing EC20 glutamate
row,Structure (SMILES),manual score
1,CCCCn1c(=S)[nH]c2c(oc3ccc(Cl)cc32)c1=O,1 (active)
2,Clc1ccc2c(c1)-c1nnc(Br)n1-c1ccccc1S2,-1 (active)
3,COc1cccc(C(=O)Nc2nc(-c3ccccc3)c(-c3ccccc3)o2)c1,1 (active)
4,COC(=O)c1ccc(C(=O)OC)c(NC(=O)CSc2nc(-c3ccco3)cc(C(F)(F)F)n2)c1,0
5,Cc1ccccc1Nc1nc2nonc2nc1N1CCOCC1,0
6,CC(C)OC(=O)c1c(NS(=O)(=O)c2ccccc2)sc2c1CCCC2,1 (active)
7,CCOC(=O)C1CCCN(C(=O)c2cc(-c3ccccc3)on2)C1 (stereo not drawn),0
8,Cc1ccc(OCC(O)Cn2c(=N)n(Cc3ccccc3)c3ccccc32)cc1 (stereo not drawn),0
9,CCOC(=O)C1=C(c2ccccc2)NC(SC)=C(C#N)C1c1ccco1 (stereo not drawn),0
10,Cc1ccc([N+](=O)[O-])cc1NC(=S)NC(=O)c1ccco1,1 (active)
11,COc1cc(OC)c(-c2c3cc(O)c(=O)cc-3oc3cc(O)c(O)cc23)cc1OC,3
12,COC(=O)c1ccc2c(=O)n(CC3CCCO3)c(=S)[nH]c2c1 (stereo not drawn),1 (active)
13,CCCN(CC1CC1)C(=S)Nc1ccc(Oc2ccccc2)cc1,0
14,CCOC(=O)c1c(C)n(C)c2ccc(O)c(CN3CCC(C)CC3)c12,0
15,Cc1ccc(C2CC2C(=O)NNC(=S)Nc2cccc(Cl)c2)cc1 (stereo not drawn),0
16,C/C(=N\O)C(C)NC(=O)c1ccccc1 (stereo not drawn),0
17,O=C(NC(=S)Nc1ccc2oc(-c3cccnc3)nc2c1)c1cccc(Cl)c1,0
18,O=C(COC(=O)C1CC(=O)N(Cc2ccccc2)C1)Nc1ccc2c(c1)OCO2 (stereo not drawn),0
19,CC12CCC(C(=O)N(CSC(=S)N/N=C\c3ccccc3O)C1=O)C2(C)C (stereo not drawn),1 (active)
20,CCCCn1c(=O)[nH]c2nc3cc(N)ccc3nc2c1=O,3
21,O=C(N/N=C/c1ccc(Sc2ccccn2)o1)c1cc2ccccc2cc1O,1 (active)
22,CCCC(c1c(C)n(C)n(-c2ccccc2)c1=O)c1c(C)n(C)n(-c2ccccc2)c1=O,0
23,CCCCCCN1C2=NCCN2c2ccccc21,0
24,COCCNC(=O)CCCCCn1c(=S)[nH]c2ccccc2c1=O,0
25,S=C(NCc1cccs1)Nc1cccc(Cl)c1,0
26,COc1ccc(C)cc1NC(=O)NCCC1=CCCCC1,0
27,COCC(C)OC(=O)c1c(N)n(CC(C)C)c2nc3ccccc3nc12 (stereo not drawn),0

row,Structure (SMILES),manual score
1,O=c1c(O)c(-c2cccs2)oc2ccc(Cl)cc12,3
2,O=c1c(O)c(-c2cccs2)oc2ccccc12,3
3,O=C(Nc1nnc(-c2ccc(Cl)cc2)o1)c1cccc(N2C(=O)CCC2=O)c1,1 (active)
4,CCC1CCCN1Cn1cnc2c([nH]c3ccc(OC)cc32)c1=O (stereo not drawn),0
5,COc1cc(C(=O)NC2CC3CCCC(C2)N3CC(=O)Nc2ccccc2)cc(OC)c1OC (stereo not drawn),-1 (active)
6,N#Cc1nc(Cc2ccccc2)oc1NCCc1ccccc1,0
7,CCOC(=O)c1cnc(SCC(=O)Nc2nc(C)c(C)s2)nc1N,0
8,O=C(C[n+]1cc(-c2ccccc2)n2c1CCC2)OCc1ccccc1,0
9,CCOC(=O)c1c(-c2ccc(C)o2)csc1NC(=S)NC(=O)c1cccs1,0
10,COc1ccc(-c2nnc(CSc3nc4ccccc4c(=O)n3C)o2)cc1OC,-1 (active)
11,Cc1cccc(C(=O)NNC(=O)C(=O)NC(C)(C)C)c1,1 (active)
12,COc1cccc(C(=O)NCc2cn3ccsc3n2)c1,0
13,O=C(Nc1ccc(N2CCCCC2)c(Cl)c1)c1ncn[nH]1,0
14,CC(CCc1ccccc1)NC(=O)N1CCOCC1 (stereo not drawn),0
15,Cc1ccc(-n2nnnc2-c2nc3ccccc3s2)cc1,0
16,Cc1ccccc1N=Nc1ccc(O)c2ncccc12,1 (active)
17,O=C(COc1ccc(Cl)cc1Cl)NC(=S)N1CCCc2ccccc21,1 (active)
18,CCCn1cc(NC(=O)c2cc(-c3ccccc3)on2)cn1,1 (active)
19,O=C(NC(=S)Nc1ccc(Cl)cn1)c1cccs1,1 (active)
20,Cc1cc(NC(=O)Nc2ccccc2)n(-c2ccccc2)n1,0
21,O=C(OCCN1C(=O)c2cccc3c(N4CCOCC4)ccc(c23)C1=O)c1cccc(Cl)c1,3
22,Clc1ccc(OCCn2ccnc2)c(Cl)c1,0
23,CC(Oc1ccc(Cl)cc1Cl)C(=O)NC(=S)N1CCc2ccccc21 (stereo not drawn),1 (active)
24,CCCCNc1c2c3c(cccc3n(C)c1=O)C(=O)c1ccccc1-2,3
25,S=c1[nH]nc(CSCc2ccc(Cl)cc2Cl)n1-c1ccccc1,0
26,C=C(C)CNC(=S)N/N=C1\CCCCc2ccccc21,0
